# Compound activity (PubChem BioAssay)
# Mtb MbtI inh: blocks the Mycobacterium tuberculosis siderophore enzyme MbtI | P9WFX0 | purified MbtI enzyme, fluorescence intensity read-out | inhibition, % (no concentration beside the values) | 0.89% of 100,000 active; in the data active means inhibition mostly above about 56%, no sharp cut-off; inactive means mostly below about 77%
# Target sequence (P9WFX0 whole entry, looked up): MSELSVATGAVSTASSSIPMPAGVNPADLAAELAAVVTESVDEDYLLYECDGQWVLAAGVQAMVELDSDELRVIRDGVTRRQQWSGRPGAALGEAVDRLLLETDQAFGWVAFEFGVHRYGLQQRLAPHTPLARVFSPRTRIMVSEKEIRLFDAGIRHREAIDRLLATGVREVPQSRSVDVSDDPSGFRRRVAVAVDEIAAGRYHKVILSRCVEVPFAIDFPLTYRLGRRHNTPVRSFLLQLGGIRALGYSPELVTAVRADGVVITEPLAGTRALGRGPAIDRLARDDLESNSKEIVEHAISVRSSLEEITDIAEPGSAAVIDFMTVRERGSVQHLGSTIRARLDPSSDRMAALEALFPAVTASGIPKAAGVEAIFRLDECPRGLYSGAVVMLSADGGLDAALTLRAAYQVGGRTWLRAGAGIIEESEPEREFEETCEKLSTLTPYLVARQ
# Mtb MenB inh: inhibitors of Mycobacterium tuberculosis MenB enzyme; P9WNP5; MenB enzyme assay, absorbance read-out; inhibition, % (no concentration beside the values); 0.43% of 100,000 active; AID 540299; in the data active means inhibition above about 21%, passing the limit was not always enough
# Polio RdRp inh: poliovirus RNA polymerase inhibition | P03300 | poliovirus polymerase elongation, fluorescence polarization; hits give low values | % elongation, % (compound at 16.7 µg/mL) | 0.66% of 150,000 active | AID 588519; in the data active means % elongation below about 90%
# AID504770: growth inhibitors of E. coli YBA685 in a screen for V. cholerae RctB (chromosome II replication) inhibitors; 0.27% of 130,000 active; E. coli YBA685 rctB-dependent plasmid, OD600 growth, 3 h; hits give low values; z-score (test concentration not listed); AID 504770; in the data active means z-score below about -2, passing the limit was not always enough
# * = called active by the depositor; . = not tested or not shown; ! = not active in a repeat. Hits are enriched below; roughly 1.4% of the tested compounds scored in any of these assays.
SMILES,Mtb MbtI inh,Mtb MenB inh,Polio RdRp inh,AID504770
COc1cccc(C2=NS(=O)(=O)N(C)C(C(=O)Nc3cccc(O)c3)=C2)c1,.,.,-16.0*,.
O=C1c2ccccc2C(=O)N1CCc1nn2c(-c3cccnc3)nnc2s1,86.7*,8.9,100.0,-0.4
COc1ccc(/C=N/n2cnnc2)cc1,11.1,-1.7,103.0,0.5
COc1cc(C2CC(=O)N3CN(Cc4ccccc4)CSC3=C2C#N)cc(Br)c1O (centres undefined),53.0,-12.8,101.0,0.3
O=C(c1cccnc1Nc1ccccc1F)N1CCCCC1,8.4,38.8*,100.0,1.1
O=C(OCn1nnc2ccccc2c1=O)C1COc2ccccc2O1 (centres undefined),58.3*,-21.8,100.0,0.4
CN1CSC2=C(C#N)C(c3ccccc3)CC(=O)N2C1 (centres undefined),85.6*,-17.5,94.0,-0.25
CC(C)(C)C1CCc2onc(C(=O)Nc3sc4c(c3C#N)CCCC4)c2C1 (centres undefined),.,.,82.0*,.
Cc1csc(=O)n1CC(=O)NC1CCCc2ccccc21 (centres undefined),-3.2,5.5,95.0,0.65
CCCCC1C(=O)N(c2ccccc2)N(c2ccc(O)cc2)C1=O (centres undefined),84.0*!,-9.7,101.0,0.35
Cc1ccc(S(=O)(=O)N(O)c2ccc(Cl)cc2)cc1,82.5*,.,99.0,0.25
CCc1c(C)nc2nncn2c1Nc1cccc(C)c1,.,.,114.0,.
N#CSc1ccc(NCCO)cc1C(F)(F)F,57.8*,-30.8,103.0,-0.2
Cn1cc(NC(=O)NC2CCCCC2)c2ccccc2c1=O,-4.8,-24.6,22.0*,1.2
COc1ccc(Br)c(C(=O)Nc2c(F)cccc2F)c1,.,.,.,-0.9
O=C(c1ccccc1O)N1CCOCC1,.,-6.9,112.0,0.85
CCS(=O)(=O)c1ccc2oc(=O)c(/C=C(\O)c3oc(C)nc3C)nc2c1,-2.6,-6.0,99.0,0.55
O=C1CC(Sc2ccc3ccccc3c2)C2COC1O2 (centres undefined),.,-58.9,84.0*,0.3
CC1(C)CC2CC(C)(CN2C(=O)CN2CCN(C/C=C/c3ccccc3)CC2)C1 (centres undefined),-3.2,-10.8,.,-0.3
C[C@H]1c2cccc(O)c2C(O)=C2C(=O)C3(O)C(O)=C(C(N)=O)C(=O)[C@@H](N(C)C)[C@@H]3[C@@H](O)[C@@H]21 (some centres undefined),3.3,-12.0,101.0,.
CCOC(=O)c1c(NC(=O)c2ccccc2C)sc2c1CCCC2,.,.,84.0*,.
C=CCn1c(NC)nc2c1c(=O)[nH]c(=O)n2C,1.2,-29.7,104.0,2.2
O=C(Cn1nc(Cc2ccncc2)c2ccccc2c1=O)NCCC1=CCCCC1,.,.,.,-2.25*
Cc1nc(-c2ccccc2)cc(=O)[nH]1,6.9,36.5*,102.0,0.4
Cc1cc(C)nc(N2CCNCC2)n1,57.6,12.4,102.0,-0.1
SMILES,Mtb MbtI inh,Mtb MenB inh,Polio RdRp inh,AID504770
O=C(O)c1ccc2[nH]c3c(c2c1)CSCC3,.,0.0,84.0*,-0.3
Cn1c(CCC(=O)NCc2ccc(F)cc2)nc2cc(S(=O)(=O)N3CCCCC3)ccc21,18.4,-2.8,.,0.35
CC(C)Sc1nnc2oc3ccc(S(=O)(=O)N(C)C)cc3n12,13.8,17.4,6.0*,-0.3
COc1ccc(-c2cc(C(=O)Oc3ccc(Cl)cc3)c3ccccc3n2)cc1,.,.,105.0,.
COc1cc(OC)cc(C(=O)Nc2cc(NC(=O)c3ccco3)ccc2OC)c1,9.0,47.9*,99.0,-0.4
CCOC(=O)c1c(C)oc2ncnc(N3CCOCC3)c12,-9.7,-38.0,102.0,0.85
COc1cc(NC(=O)CS)cc(OC)c1,90.5*,-106.6,99.0,-0.2
Cc1ccc(C)c(NC(=O)CN(C)C(=O)COc2ccccc2C#N)c1,-3.0,-7.2,103.0,-3.5*
Cc1cccc(C)c1N1C(=O)CSCC1=O,-13.5,-20.1,105.0,-0.2
Cc1ccc(O)c(C(=O)c2cnn3c(N)nnc3c2)c1,-4.9,-2.5,64.0*,1.8
Fc1cccc(Nc2nc(Cl)nc(Cl)n2)c1,2.4,47.9*,98.0,-0.55
COc1cc(OC)c(OC)cc1CN1CCN(c2cccc(C)c2C)CC1,-0.6,4.1,96.0,-0.3
CC(C)Cc1nn2c(=O)cc(COC(=O)c3ccc4c(c3)OCO4)nc2s1,.,.,73.0*,.
Cc1cc(NC(=O)NN2CCOCC2)nn1-c1c(Cl)cc(Cl)cc1Cl,-1.6,6.4,101.0,0.5
CCN(CC)C(=O)c1sc2c(c1C)c(=O)n(-c1ccccc1)c(=O)n2CC(=O)Nc1ccc(C)cc1C,.,.,100.0,.
CC1=CC(=N/C(C)=N/S(=O)(=O)c2ccc(C)cc2)C=C(C)C1=O,86.3*,2.9,105.0,1.35
S=c1cc(-c2ccccc2)ss1,94.3*,-8.8,88.0*,0.9
Nn1c(SCC(=O)NCc2ccc3c(c2)OCO3)nnc1C1CC1,81.2*,14.3,104.0,0.9
Cc1oc(-c2ccccc2Cl)nc1CSc1nnc(C)n2c1cc1occc12,-3.1,0.1,102.0,0
O=S(=O)(Cc1ccc(Cl)cc1)N1CCN(c2ncccn2)CC1,.,.,.,0.5
CCCOc1ccc(-c2nc(NCCN)c3ccccc3n2)cc1,.,.,.,-3.05*
CC(NC(=O)Cn1[nH]c(=O)c2ccccc2c1=O)c1ccc(-n2ccnc2)cc1 (centres undefined),-3.5,-9.1,97.0,-0.3
S=C(c1cccs1)N1CCOCC1,70.0*,-7.5,100.0,0.45
S=c1[nH]c2ccccc2n1-c1ccccc1,91.8*,-29.9,78.0*,0.2
Fc1ccc(C2=Nn3c(Cc4ccccc4)nnc3SC2)cc1,-12.4,.,104.0,-0.25
SMILES,Mtb MbtI inh,Mtb MenB inh,Polio RdRp inh,AID504770
N/C(=N\O)c1ccccn1,-3.7,3.4,104.0,-0.1
CCOC(=O)C(C#N)=C1C2CC3CC(C2)CC1C3,.,.,.,-0.15
COc1ccc(C(=O)N/N=c2/c(=O)c(=O)c3ccccc23)cc1,-5.5,-24.9,52.0*,-0.2
O=c1[nH]c(SCc2ccccc2)nc2c1CCCC2,.,.,111.0,.
Cc1cc(C)nc(NNC(=S)NCc2ccc3c(c2)OCO3)n1,74.5*,-16.0,98.0,-0.5
COc1ccccc1CNC(=O)CSc1ncc2c(n1)-c1cc(Cl)ccc1N(Cc1ccccc1)S2(=O)=O,.,.,-5.0*,.
O=S(=O)(c1ccc(N=Cc2ccncc2)cc1)c1ccc(N=Cc2ccncc2)cc1,.,-0.8,104.0,-0.2
NC(=O)Cn1cnc2sc3c(c2c1=O)CCC3,.,-24.3,90.0*,-0.25
N#CCOC(=O)c1cc(=O)c2ccccc2o1,-12.8,2.4,74.0*,0.25
O=C1C2C3c4ccccc4C(c4ccccc43)C2C(=O)N1Cc1ccccn1 (centres undefined),-1.9,-28.4,101.0,0.55
CCc1cc(C=Nc2ccccc2)c(O)s1,28.3,-27.7,96.0,-0.75
CC(NC(=O)CSc1n[nH]c(-c2ccccc2)n1)c1nc2ccccc2n1C (centres undefined),.,.,104.0,.
CCOC(=O)c1c(NC(=O)c2cc(C)on2)sc(C)c1C,.,.,78.0*,.
Cc1ccccc1C=C1C(=O)N(C)C(=S)N(C)C1=O,71.7*,-124.8,98.0,0.4
COc1ccc(C/C(N)=N/O)cc1OC,0.6,21.0*,101.0,-0.25
